A selection: hits, their analogues and other compounds. The true share with any hit is near 1.4%.
Mtb MbtI inh – inhibitors of Mycobacterium tuberculosis siderophore enzyme MbtI. P9WFX0. purified MbtI enzyme, fluorescence intensity read-out. inhibition, % (test concentration not listed). 100,000 tested, 0.89% active. AID 493033; in the data active = inhibition mostly above about 56%, no sharp cut-off; inactive = mostly below about 77%
Polio RdRp inh – poliovirus RNA polymerase inhibition; 150,000 tested, 0.66% active; % elongation, % (compound at 16.7 µg/mL); P03300; poliovirus polymerase elongation, fluorescence polarization; hits give low values; AID 588519; in the data active = % elongation below about 90%
Target sequence (P03300 1749-2209 limits assumed): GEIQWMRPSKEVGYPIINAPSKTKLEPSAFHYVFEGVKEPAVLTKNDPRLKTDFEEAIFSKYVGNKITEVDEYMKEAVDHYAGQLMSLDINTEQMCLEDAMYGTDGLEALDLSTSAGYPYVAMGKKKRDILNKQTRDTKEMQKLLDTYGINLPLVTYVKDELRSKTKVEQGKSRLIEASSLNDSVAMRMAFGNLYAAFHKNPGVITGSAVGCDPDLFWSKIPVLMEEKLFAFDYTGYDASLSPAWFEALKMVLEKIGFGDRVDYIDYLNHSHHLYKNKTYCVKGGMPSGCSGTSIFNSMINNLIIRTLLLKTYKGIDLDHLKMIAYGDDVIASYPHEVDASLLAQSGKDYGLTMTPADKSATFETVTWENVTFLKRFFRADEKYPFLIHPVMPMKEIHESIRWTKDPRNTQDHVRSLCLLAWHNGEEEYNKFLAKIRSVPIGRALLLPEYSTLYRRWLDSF
Mtb MenB inh – Mtb MenB enzyme inhibition; MenB enzyme assay, absorbance read-out; P9WNP5; inhibition, % (test concentration not listed); 100,000 tested, 0.43% active; in the data active = inhibition above about 21%, passing the limit was not always enough
* hit, by the source's call; nt = no result given.

SMILES	Mtb MbtI inh	Polio RdRp inh	Mtb MenB inh
CCN1C(=O)C(=Cc2ccc(N(C)C)cc2)C(=O)N(CC)C1=S	-2.0	102.0	-11.6
c1nc(NCCN2CCOCC2)c2ccsc2n1	8.2	102.0	4.7
O=C1N=C(N2CCCCC2)S/C1=C\c1cccs1	nt	107.0	-9.3
CN1C(=O)NC(=O)/C(=C\C=C\c2ccco2)C1=O	20.7	105.0	-268.1
CCCCCc1ccc(C(=O)CCN(C)C)cc1	73.0*	103.0	-1.6
CCS(=O)(=O)c1cccc(C(=O)Nc2nnc(-c3ccc4c(c3)OCCO4)o2)c1	4.6	105.0	-51.4
CCOC(=O)C1C(=O)Oc2ccc(Br)cc2C1C1(C(=O)OC)CCCCC1 (stereo not drawn)	-15.1	103.0	-49.2
S=c1[nH]nc(-c2ccc3c(c2)OCO3)o1	103.2	94.0	-47.6
O=C(Cn1cnc2c(oc3ccccc32)c1=O)c1ccccc1	7.0	99.0	0.7
COc1ccc(COC(=O)c2cc(O)c3ccccc3c2O)cc1F	58.2	102.0	-10.2
CCCN1C(=O)C(CC(=O)Nc2ccccc2)SC1=Nc1ccc(S(=O)(=O)N2CCOCC2)cc1 (stereo not drawn)	-8.2	103.0	-9.3
CCCCN1C(=O)SC(Nc2ccc(F)cc2)C1=O (stereo not drawn)	-5.2	nt	-19.0
N#Cc1cc(C(N)=O)c(SCc2ccccc2)nc1N	103.2	105.0	-37.0
Nc1ccc2c(c1)OC1(O)c3ccccc3C(=O)C21O (stereo not drawn)	-11.8	101.0	-65.6
C#CCSc1nc2ccccc2c(=O)[nH]1	86.8	100.0	-29.7
N#CC(C#N)=CNc1ccc2oc3ncccc3c(=O)c2c1	49.2	105.0	-24.9
COc1ccc(CCN=C=S)cc1	96.3*	77.0*	-68.4
CCOCCCNC(=O)CCC(=O)NNc1nc2ccccc2c2nc(C)nn12	nt	36.0*	nt
CCNc1ncnc2c1nnn2CC	86.5*	99.0	-46.7
N#Cc1ccccc1-c1nnn(CC(=O)N/N=C/c2ccc3c(c2)OCO3)n1	8.5	100.0	8.4
COC(=O)N(c1ccccc1)P1(=S)OCCO1	101.8*	96.0	36.5*
O=C(Cn1c(SCc2ccccc2F)nc2cccnc21)Nc1ccc(F)c(Cl)c1	nt	109.0	nt
O=C(NC1CCCCC1)C(=S)NC1CCCC1	19.2	100.0	-4.3
Nn1c(=S)[nH]nc(Cc2ccco2)c1=O	nt	73.0*	-43.6
CSCc1nc2sc(C(=O)NC3CC3)c(C)c2c(=O)[nH]1	-38.5	105.0	-15.3
SMILES	Mtb MbtI inh	Polio RdRp inh	Mtb MenB inh
Cc1ccc2c(c1)=C(c1sc(=O)n(CC(=O)O)c1O)C(=O)N=2	1.2	102.0	-14.5
S=c1[nH]c2ccc(Cl)cc2[nH]1	82.0*	103.0	-22.9
Cc1cc(C)c(C)c(S(=O)(=O)NC2(C#N)CCCCC2)c1C	3.4	101.0	-3.3
C1CCC(N2CCN(C3CCCC3)CC2)CC1	nt	100.0	-0.2
CCSCC1COC(c2cccn2Cc2ccc(F)cc2)=N1 (stereo not drawn)	-8.8	101.0	-29.5
O=C1NC(=O)C(=C2CCCCC2)S1	85.8*	105.0	-36.1
Cc1nc(Cc2nnc(SCC(=O)c3ccc4c(c3)NC(=O)CO4)o2)cs1	-4.3	103.0	2.7
S=c1nc(Cc2ccc(Cl)cc2)[nH][nH]1	97.0*	93.0	-51.0
Cc1ccc(-n2c(C)c(C)c3c2N=CN2CCS(=O)(=O)N=C32)cc1	6.0	98.0	-12.2
COc1ccc(-n2cnc(=O)c(C#N)c2SC)cc1	14.1	102.0	6.4
Cc1ccccc1NC(=O)N1CCCC(c2nc(-c3ccc(F)cc3)no2)C1 (stereo not drawn)	1.7	103.0	29.2*
CSc1c[nH]n(-c2ccccc2)c(=O)c1=O	78.0*	98.0	-4.4
O=c1[nH]c(=O)n(S(=O)(=O)c2ccc(F)cc2)cc1F	-34.4	94.0	-69.6
Brc1ccc(NCc2ccco2)cc1	-21.6	102.0	1.2
CCC(C)N1CCN(C2CCCCC2)CC1 (stereo not drawn)	-10.6	100.0	44.3*
CSc1ncc(/C=C2/C(=O)NC(=O)N(C3CCCCC3)C2=O)cn1	71.0*	100.0	-37.6
CCOC(=O)C1=C(C)NC(=S)NC1c1ccc(OCC(=O)N2CCCCC2)cc1 (stereo not drawn)	nt	104.0	-3.6
COc1ccc(OCC(=O)Nc2ncccc2C)cc1	-6.7	100.0	-14.5
CCOc1ccc(N2C(=O)CC(NCCNC(=O)c3ccc(Cl)cc3)C2=O)cc1 (stereo not drawn)	4.8	102.0	26.9*
COc1ccc2c(c1)c1nc(N(C)C)nc3c1n2CCN3C	-47.9	6.0*	-27.9
CCn1c2ccccc2c2n[nH]c(=S)nc21	25.5	103.0	-69.4
O=c1[nH]nc(SCc2cccc3ccccc23)c(=O)[nH]1	51.2*	100.0	-18.8
O=C(COC(=O)c1ccc(Cl)cc1)NC1CC1	11.1	95.0	-7.6
OCc1ccccc1CNC1CCCCC1	nt	109.0	-11.9
CCN(C(=O)Nc1cccc(Cl)c1)c1ccccc1	-7.2	100.0	-12.9
SMILES	Mtb MbtI inh	Polio RdRp inh	Mtb MenB inh
Cc1cc2nnc(SCCC(=O)O)n2c2ccccc12	133.8	101.0	9.9
COC(=O)c1c(-c2cccs2)csc1NC(=O)c1cccc(Cl)c1	nt	82.0*	nt
CCOc1cc(C(=O)O)c(N)cc1OC	99.5	87.0*	11.5
Cc1ccc(/C=C2/C(=O)NC(=O)N(C3CCCCC3)C2=O)cc1	5.6	99.0	3.1
CN(Cc1cccs1)C(=O)c1ccc2c(c1)NC(=O)CS2	0.5	nt	-41.7
O=C1CC2CCC(CN1)N2CC(=O)Nc1ccc(F)cc1 (stereo not drawn)	-9.4	101.0	-26.0
CN(C)c1ccc(NC(=O)Cn2c(SCc3ccccc3F)nc3cccnc32)cc1	nt	19.0*	nt
c1ccc(-c2nn3c(-c4ccccc4)nnc3s2)cc1	19.1	101.0	-2.8
O=C1C(Sc2ncn[nH]2)=C/C(=N/S(=O)(=O)c2ccc(F)cc2)c2ccccc21	97.9	88.0*	-5.8
CCOC(=O)c1ccc(Cn2nnc3ccccc3c2=O)cc1	-4.8	105.0	-64.1
COC(=O)c1c(NC(=O)CCC(=O)O)sc2c1CCCC2	6.4	104.0	0.6
O=C(OC/C(=N\O)c1ccccc1)c1ccc(Br)cc1	-2.8	nt	nt
CC(C(=O)C12CC3CC(CC(C3)C1)C2)N1CCCC1 (stereo not drawn)	-1.4	106.0	-10.1
NCc1ccc(CN2CCCC2)cc1	8.0	101.0	4.0
CC1(C)CC(=O)C=C(Nc2ccc3c(c2)OCO3)C1	13.1	103.0	-11.1
Cc1noc(C)c1CSc1ccccc1C(=O)N1CCN(C(=O)c2ccco2)CC1	-8.1	108.0	-5.7
Cn1c(=O)c2c(ncn2C)n(C)c1=O	-28.7	100.0	4.5
COc1ccc(CNC(=O)Nc2cn(CC(C)C)c(=O)c3ccccc23)c(OC)c1	nt	-10.0*	nt
COc1cc(OC)c(OC)cc1CN1CCN(c2cccc(C)c2C)CC1	-0.6	96.0	4.1
O=C1OC(c2ccccc2)OC(=O)C1=Cc1cccs1 (stereo not drawn)	65.0*	101.0	-3.7
O=C(NC1CCCCCC1)c1cc2ccccc2c(=O)[nH]1	-4.2	103.0	-16.4
CCc1ccc(NC(=O)C2CC(c3cn(CC)nc3C)=NO2)cc1 (stereo not drawn)	5.4	104.0	-11.0
CC(C)(C)NC(=O)Nc1cc(C(F)(F)F)cc(C(F)(F)F)c1	0.2	106.0	-8.8
O=c1oc2c3c(ccc2c2ccccc12)OCN(Cc1ccc(Cl)cc1)C3	nt	88.0*	nt
O=C(O)CCNC(=O)C(c1ccccc1)c1ccccc1	-9.9	104.0	-80.7

Compound activity as filed in PubChem.
